Results filed as inconclusive are left out. Active and inactive are the calls of the source. The call rests on the fitted dose curve; in most records, active means well fitted inhibition curve with a large enough effect in the signal ratio in the repeat runs (not every such curve was filed as active); inconclusive means weak or mixed curves, or effect the other way; inactive means no such curve, though single readings can be large or run the other way; the % refers to the signal ratio.

Chain of Vitamin D3 receptor (Homo sapiens) (P11473 whole entry, looked up): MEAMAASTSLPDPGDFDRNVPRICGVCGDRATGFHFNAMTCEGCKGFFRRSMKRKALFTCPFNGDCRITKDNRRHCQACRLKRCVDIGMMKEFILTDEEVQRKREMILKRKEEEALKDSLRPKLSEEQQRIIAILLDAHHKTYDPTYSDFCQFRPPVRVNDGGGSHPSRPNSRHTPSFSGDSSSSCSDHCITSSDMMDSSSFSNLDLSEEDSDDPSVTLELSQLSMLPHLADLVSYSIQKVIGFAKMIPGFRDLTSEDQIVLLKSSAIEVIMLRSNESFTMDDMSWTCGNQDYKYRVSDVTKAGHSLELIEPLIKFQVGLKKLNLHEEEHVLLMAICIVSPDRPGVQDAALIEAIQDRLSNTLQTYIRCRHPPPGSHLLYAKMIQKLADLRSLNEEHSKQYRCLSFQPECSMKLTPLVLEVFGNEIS

The assay addresses Vitamin D3 receptor (Homo sapiens) (UniProt P11473). Description: qHTS assay to identify small molecule antagonists of the vitamin D receptor (VDR) signaling pathway (AID 743223). The conditions noted are these: VDR-UAS-bla HEK293T, beta-lactamase FRET ratio, 16 h; series mostly up to 61 µM. The source says: U.S. Tox21 Program National Center for Advancing Translational Sciences [NCATS] NIH Chemical Genomics Center [NCGC] U.S. Environmental Protection Agency [EPA] National Institutes of Environmental Health Sciences [NIEHS] National Toxicology Program [NTP] U.S. Food and Drug Administration [FDA] Tox21 Assay Overview: The vitamin D receptor (VDR), a member of nuclear hormone receptor superfamily, plays a critical role in calcium homeostasis and bone metabolism. It is also involved in cell differentiation and growth, and thrombogenicity.
Tox21 Assay Protocol Summary: VDR-bla cells were dispensed at 2,000 cells/5 uL of assay medium per well into black wall/clear-bottom 1536-well plates using a Multidrop Combi (Thermo Fisher Scientific, Waltham, MA) dispenser. After the assay plates were incubated at a 37C and 5% CO2 for 4 h, 23 nL of compounds dissolved in DMSO, positive controls or DMSO only was transferred to the assay plate by a Pintool station (Kalypsys, San Diego, CA), followed by addition of 1 uL of 1alpha, 25-Dihydroxy Vitamin D3 (3 nM, final concentration in the wells) using a Bioraptr Flying Reagent Dispenser (FRD) workstation (Beckman Coulter, Indianapolis, IN). The plates were incubated at 37C and 5% CO2 for 16 h, and then 1 uL of LiveBLAzerTM B/G FRET substrate was added using a Bioraptr FRD. The plates were incubated at room temperature for 2 h and fluorescence intensity was measured by an Envision plate reader (PerkinElmer, Shelton, CT).
(In general: qHTS replaces the single test concentration by a dilution series.)
Regarding `CCC(Br)(CC)C(=O)NC(N)=O`, the result was inactive.

With `Cn1sc(Cl)cc1=O`, the outcome was inactive.

For `NC(=O)C(Cl)(Cl)Cl`, the outcome was inactive.

Consider `CC(O)(CS(=O)(=O)c1ccc(F)cc1)C(=O)Nc1ccc(C#N)c(C(F)(F)F)c1` (stereo not given), for which the outcome was inactive. Next, `[CH3][Sn]([CH3])([Cl])[Cl]`: “inactive”. Next, `C/C=C/C=O`: “inactive”; `ClCc1cccc(Cl)c1`: “inactive”; `Clc1cc(Cl)c(Cl)c(Cl)c1`: “inactive”. In the case of `CCOP(=S)(OCC)Oc1cc(Cl)c(Br)cc1Cl` it was “inactive”; in that of `CC1(C)[C@H](C=C(Cl)Cl)[C@@H]1C(=O)O[C@@H](C#N)c1cccc(Oc2ccccc2)c1`, “inactive”. In the case of `Cc1c(F)c(F)c(COC(=O)C2C(/C=C(\Cl)C(F)(F)F)C2(C)C)c(F)c1F` (stereo not given), the outcome was inactive. Next, `C(=NC1CCCCC1)=NC1CCCCC1`: “inactive”; `CC(=O)CCC(C)=O`: “inactive”; `Nc1ccc([N+](=O)[O-])cc1[N+](=O)[O-]`: “inactive”. For `CCCN(CCCl)c1c([N+](=O)[O-])cc(C(F)(F)F)cc1[N+](=O)[O-]`, the result was inactive. In the case of `O=NN1CCNCC1` it was “inactive”. Next, `CCCCc1c(C)nc(NCC)nc1OS(=O)(=O)N(C)C`: “inactive”; `Cl/C=C\Cl`: “inactive”; `O=Cc1ccc(Cl)cc1Cl`: “inactive”. `CCC(Cl)CCl` (stereo not given): the result was inactive. Next, `ClCC(Br)CBr` (stereo not given): “inactive”; `C[C@H]1CNCCc2ccc(Cl)cc21`: “inactive”.

Consider `CCCCCCC#N`, for which the result was inactive. Next, `N#CCc1ccccc1`: “inactive”. Next, `O=NN1CCCCCC1`: “inactive”; `CCCCN(N=O)C(=N)N[N+](=O)[O-]`: “inactive”. On to `CCCC(=O)Cl`, for which the outcome was inactive. In the case of `CCOP(=O)(OCC)Oc1ccc([N+](=O)[O-])cc1` it was “inactive”; in that of `CO/N=C(/C(=O)OC)c1ccccc1COc1ccccc1C`, “inactive”.

As to `ClCCCCBr`, the result was inactive. Next, `CCCCNP(N)(N)=S`: “inactive”. Next, `O=C(CBr)Nc1ccc(Cl)cc1C(=O)c1ccccc1F`: “inactive”; `CCOC(=O)C(Cl)C(C)=O` (stereo not given): “inactive”; `COC(=O)C(Br)CBr` (stereo not given): “inactive”. With `O=[N+]([O-])c1ccc(F)c([N+](=O)[O-])c1`, the result was inactive. In the case of `CCOP(=O)(OCC)SCCSCC` it was “inactive”; in that of `O=C(NC(=O)c1c(F)cccc1F)Nc1ccc(OC(F)(F)C(F)OC(F)(F)F)c(Cl)c1` (stereo not given), “inactive”. Next, `CCOC(=O)COc1cc(-c2nn(C)c(OC(F)F)c2Cl)c(F)cc1Cl`: “inactive”; `CC1C(=O)C[C@]2(C(C)C)C[C@H]12` (stereo not given in full): “inactive”. In the case of `CCCCC(CC)COP(=O)(Oc1ccccc1)Oc1ccccc1` (stereo not given) it was “inactive”.

Values taken from PubChem BioAssay (Tox21).
